The text below walks through data of the supplement of paper PMC9262897, “Low-cost anti-mycobacterial drug discovery using engineered E. coli” (Nature Communications, 2022).

Where a name gives a salt, the structure may show the parent alone. ± gives the standard deviation of the averaged measurements.

The test system of the assay is E. coli TESEC Alr+ wild-type control. Kind of assay: growth (OD600 after 10 h); higher = more growth (less inhibition). The settings on record: compound 0.1 mM; raw OD600 reference: median of DMSO wells 0.49, cell-free background 0.052. As for the experimental part:
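TESEC Mtb Alr E. coli (ΔaraC ΔtolC ΔentC Δalr ΔdadX, arabinose-inducible Mtb Alr) or the Alr+ wild-type control strain, grown in defined M9-fructose medium without D-alanine in 96-well plates with Prestwick library compounds at 0.1 mM and 1% DMSO. Low Alr induction is 0.1 µM arabinose and high induction is 10 mM arabinose.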
On to `Cc1ccc(N(CC2=NCCN2)c2cccc(O)c2)cc1` [Phentolamine hydrochloride], for which the growth came to 0.452 ± 0.0089.
`COc1cc(C(=O)NCc2ccc(OCCN(C)C)cc2)cc(OC)c1OC` [Trimethobenzamide hydrochloride] registered a growth of 0.464 ± 0.066.
For the molecule `O=C1NCC2(CCN(CCc3ccccc3)CC2)O1` [Fenspiride hydrochloride], the growth stood at 0.487 ± 0.054.
The molecule `CN(C)CC/C=C1/c2ccccc2COc2ccc(CC(=O)O)cc21` [Olopatadine hydrochloride] showed a growth of 0.589 ± 0.097.
In turn, `CC/C(=C(/CC)c1ccc(O)cc1)c1ccc(O)cc1` [Diethylstilbestrol] gave a growth of 0.0495 ± 0.0011.
For the molecule `CC(C)(C)NC(=O)[C@@H]1C[C@@H]2CCCC[C@@H]2CN1C[C@@H](O)[C@H](Cc1ccccc1)NC(=O)[C@H](CC(N)=O)NC(=O)c1ccc2ccccc2n1` [Saquinavir mesylate], the growth is 0.0807 ± 0.0042.
On to `CCCN(CCC)CCc1cccc2c1CC(=O)N2` [Ropinirole HCl], for which the growth stood at 0.443 ± 0.028.
The molecule `CS(=O)(=O)OCCCCOS(C)(=O)=O` [Busulfan] showed a growth of 0.445 ± 0.033.
On to `C[C@H](CCC(=O)O)[C@H]1CC[C@H]2[C@@H]3CC[C@@H]4C[C@H](O)CC[C@]4(C)[C@H]3CC[C@]12C` [Lithocholic acid], for which the growth was determined as 0.386 ± 0.047.
`O=P(O)(O)C(O)(Cn1ccnc1)P(=O)(O)O` [Zoledronic acid hydrate] had a growth of 0.596 ± 0.074.
As for `CCOC(=O)C1=C(C)NC(C)=C(C(=O)OC)C1c1cccc(Cl)c1Cl` (stereo not given) [Felodipine], the figure is 0.0917 ± 0.0035; as for `CN(C)CCC=C1c2ccccc2CCc2ccccc21` [Amitryptiline hydrochloride], 0.476 ± 0.0078.
Take `CCn1cc(C(=O)O)c(=O)c2cnc(N3CCCC3)nc21` [Piromidic acid]: the growth was found to be 0.144 ± 0.003.
The molecule `CCc1cccc(CC)c1NC(=O)CN(CC(=O)O)CC(=O)O` [Etifenin] had a growth of 0.603 ± 0.11.
Turning to `CCN(CC)CCNC(=O)COc1ccc(OC)cc1` [Mefexamide hydrochloride], the growth stood at 0.501 ± 0.067.
`COc1ccc(-c2cc(=O)c3c(O)cc(O[C@@H]4O[C@H](CO[C@@H]5O[C@@H](C)[C@H](O)[C@@H](O)[C@H]5O)[C@@H](O)[C@H](O)[C@H]4O)cc3o2)cc1O` [Diosmin] yielded a growth of 0.578 ± 0.14.
The molecule `CNc1ncnc2c1ncn2[C@@H]1O[C@H](CO)[C@@H](O)[C@H]1O` [N6-methyladenosine] yielded a growth of 0.539 ± 0.094.
`COc1cc(C(=O)NS(=O)(=O)c2ccccc2C)ccc1Cc1cn(C)c2ccc(NC(=O)OC3CCCC3)cc12` [Zafirlukast] yielded a growth of 0.189 ± 0.01.
Take `O=C(NCC1CCCCN1)c1cc(OCC(F)(F)F)ccc1OCC(F)(F)F` (stereo not given) [Flecainide acetate]: the growth was 0.495 ± 0.081.
As to `CN(C)CCCN1c2ccccc2Sc2ccc(Cl)cc21` [Chlorpromazine hydrochloride], the growth turned out to be 0.105 ± 0.046.
`COc1ccc2c3c1O[C@H]1C[C@@H](O)C=C[C@@]31CCN(C)C2` [Galanthamine hydrobromide] gave a growth of 0.459 ± 0.04.
Next, `CC(CN(C)C)C(C)(O)Cc1ccc(Cl)cc1` (stereo not given) [Clobutinol hydrochloride]: 0.588 ± 0.083; `Clc1ccc(Cn2c(CN3CCCC3)nc3ccccc32)cc1` [Clemizole hydrochloride]: 0.452 ± 0.049.
Next, `NNc1nncc2ccccc12` [Hydralazine hydrochloride]: 0.448 ± 0.049.
As for `CO[C@@H]1[C@@H](O[C@@H]2O[C@H](C)[C@@H](O[C@H]3C[C@@](C)(O)[C@@H](OC(=O)CC(C)C)[C@H](C)O3)[C@H](N(C)C)[C@H]2O)[C@@H](CC=O)C[C@@H](C)[C@@H](O)/C=C/C=C/C[C@@H](C)OC(=O)C[C@H]1OC(C)=O` [Josamycin], the figure is 0.0528 ± 0.0019; as for `COc1cc([C@@H]2c3cc4c(cc3[C@@H](O[C@@H]3O[C@@H]5CO[C@@H](C)O[C@H]5[C@H](O)[C@H]3O)[C@H]3COC(=O)[C@H]23)OCO4)cc(OC)c1O` [Etoposide], 0.142 ± 0.0036; as for `CC(C)(Oc1ccc(Cl)cc1)C(=O)O` [Clofibric acid], 0.547 ± 0.1.
`CC(=O)OC(C)C[N+](C)(C)C` (stereo not given) [Methacholine chloride] yielded a growth of 0.466 ± 0.066.
Next, `COc1cc(C)c(/C=C/C(C)=C/C=C/C(C)=C/C(=O)O)c(C)c1C` [Acitretin]: 0.34 ± 0.0082.
`CC(C)COCC(CN(Cc1ccccc1)c1ccccc1)N1CCCC1` (stereo not given) [Bepridil hydrochloride] gave a growth of 0.04887 ± 0.00032.
The molecule `C[C@]12CC[C@@H]3c4ccc(O)cc4C[C@@H](CCCCCCCCC[S+]([O-])CCCC(F)(F)C(F)(F)F)[C@H]3[C@@H]1CC[C@@H]2O` (stereo not given in full) [Fulvestrant] yielded a growth of 0.439 ± 0.024.
Regarding `CCc1c(C)[nH]c2c1C(=O)C(CN1CCOCC1)CC2` (stereo not given) [Molindone hydrochloride], the growth came out at 0.472 ± 0.013.
Regarding `CC(=O)Oc1ccccc1C(=O)Nc1ncc([N+](=O)[O-])s1` [Nitazoxanide], the growth stood at 0.0524 ± 0.0014.
Turning to `CCCC(=O)Nc1ccc(OCC(O)CNC(C)C)c(C(C)=O)c1` (stereo not given) [Acebutolol hydrochloride], the growth came to 0.46 ± 0.044.
In turn, `Cc1cn[nH]c1` [Fomepizole] returned a growth of 0.554 ± 0.016.
As for `O=C(c1ccc(F)cc1)C1CCN(CCn2c(=O)[nH]c3ccccc3c2=O)CC1` [Ketanserin tartrate hydrate], the growth turned out to be 0.491 ± 0.043.
`CC(=O)N(CC(O)CN(C(C)=O)c1c(I)c(C(=O)NCC(O)CO)c(I)c(C(=O)NCC(O)CO)c1I)c1c(I)c(C(=O)NCC(O)CO)c(I)c(C(=O)NCC(O)CO)c1I` (stereo not given) [Iodixanol] came in with a growth of 0.537 ± 0.093.
As for `Cc1ccc(S(=O)(=O)NC(=O)NN2CCCCCC2)cc1` [Tolazamide], the figure is 0.482 ± 0.053; as for `CCn1cc(C(=O)O)c(=O)c2cc(F)c(N3CCNC(C)C3)c(F)c21` (stereo not given) [Lomefloxacin hydrochloride], 0.0513 ± 0.0014.
`CNCC[C@@H](Oc1cccc2ccccc12)c1cccs1` [(R)-Duloxetine hydrochloride]: the growth came to 0.503 ± 0.049.
